Screening data as filed in PubChem.
An excerpt weighted towards active compounds, which were near 2.1% of everything screened.
YB-1 expression – YB-1 expression inhibition; hit rate 0.37% among 30,000; delta delta Cp (YB-1 minus CDIP) (no concentration beside the values); U2OS, qRT-PCR YB-1 vs CDIP delta delta Cp, 16 h; stronger effect = higher value; zero = DMSO, each unit about twofold;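 active = delta delta Cp rounded down to an integer at or above 3, about 3 SD of DMSO wells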;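 also: higher means less YB-1 transcript or more CDIP transcript relative to DMSO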
U2OS ROS induce – inducers of reactive oxygen species in cancer cells. U2OS ROS induction, H2DCF-DA fluorescence. ROS induction (% of piperlongumine), % at 10 µM. hit rate 2% among 46,000; in the data active = ROS induction above about 79%, passing the limit was not always enough;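 also: 0% = DMSO vehicle median and 100% = reference compound median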
An asterisk follows results filed as active; · = not tested or not shown.

SMILES | YB-1 expression | U2OS ROS induce
C[C@H]1CN([C@@H](C)CO)C(=O)Cc2cc(NC(=O)CCCCCC(=O)Nc3ccccc3N)ccc2O[C@@H]1CN(C)CC1CC1 | -0.216 | -4.2
CC(C)(C)c1ccc(NC(=O)c2ccc(N3C(=O)CSCC3=O)cc2)cc1 | · | 150.0*
CNC[C@H]1Oc2c(NS(=O)(=O)c3ccc(F)cc3)cccc2C(=O)N([C@@H](C)CO)C[C@H]1C | 0.0686 | -0.5
CNC[C@@H]1Oc2ccc(NS(=O)(=O)c3c(C)noc3C)cc2CC(=O)N([C@H](C)CO)C[C@H]1C | 0.282 | 99.2*
C[C@@H]1CN([C@H](C)CO)C(=O)c2cccc(NC(=O)C3CCOCC3)c2O[C@H]1CN(C)Cc1ccc(C(F)(F)F)cc1 | 0.184 | 18.4
C[C@H](CO)N1C[C@H](C)[C@H](CN(C)C(=O)Nc2ccc3c(c2)OCO3)Oc2ncc(/C=C/c3ccccc3)cc2C1=O | 0.451 | 119.8*
C[C@@H]1CN([C@H](C)CO)C(=O)c2cccc(NC(=O)C3CCOCC3)c2O[C@H]1CN(C)C(=O)Nc1ccc2c(c1)OCO2 | 0.151 | -4.5
COc1cccc(/C=C2\CC(C)C/C(=C\c3ccccc3OC)C2=O)c1 (centres undefined) | · | 2.2
CCOC(=O)c1c(SC)n(-c2ccccc2)c(=S)n(-c2ccccc2)c1=O | · | 21.0
C[C@H](CO)N1C[C@H](C)[C@H](CN(C)Cc2ccc(-c3ccccc3)cc2)Oc2ccc(NC(=O)Nc3ccc(F)cc3)cc2C1=O | 0.0415 | 33.0
COc1ccccc1N(CC(=O)NCC1CCCO1)S(=O)(=O)c1ccc(C)cc1 (centres undefined) | · | -4.8
O=c1c(O[C@@H]2OC[C@H](O)[C@H](O)[C@H]2O)c(-c2ccc(O)cc2)oc2cc(O)cc(O)c12 | -0.617 | -4.6
Cc1ccc2nc(C(F)(F)F)cc(N3CCN(/C=C(/C#N)S(=O)(=O)c4ccccn4)CC3)c2c1 | · | 92.7*
CCc1ccc(NC(=O)CSc2nnc(-c3ccc(Cl)cc3)n2C)cc1 | · | -8.8
N#Cc1c2c(c(NCCN3CCCCC3)n3c1nc1ccccc13)CCC2 | · | -2.9
COc1ccc(NC(=O)N(C)C[C@@H]2Oc3ccc(NC(=O)NC(C)C)cc3CC(=O)N([C@@H](C)CO)C[C@@H]2C)cc1 | 0.245 | -3.2
CC(C)NC(=O)N(C)C[C@@H]1Oc2c(NC(=O)c3ccncc3)cccc2C(=O)N([C@@H](C)CO)C[C@H]1C | -0.0772 | 100.7*
CC(C)(C)c1ccc(NC(=O)c2ccc(C(C)(C)C)s2)cc1 | · | -3.3
CCOC(=O)c1sc(SC)c2c1CCc1cnc(SC)nc1-2 | 0.326 | -7.0
COc1ccc(-c2nc(SC)c(S(=O)(=O)c3ccc(C)cc3)[nH]2)cc1 | · | -8.0
CCCCc1c(-c2ccc(OC)cc2)[nH]c2nccnc12 | 0.0428 | 4.3
Cc1cc(C(=O)Nc2cccc3c2O[C@@H](CN(C)S(=O)(=O)c2ccccc2)[C@H](C)CN([C@@H](C)CO)C3=O)n(C)n1 | -0.057 | -13.1
Cc1cc(C(=O)Nc2cccc3c2O[C@H](CN(C)C(=O)NC2CCCCC2)[C@@H](C)CN([C@@H](C)CO)C3=O)n(C)n1 | -0.123 | -14.1
C[C@@H]1CCCCO[C@@H](CN(C)S(=O)(=O)c2ccccc2)[C@@H](C)CN([C@H](C)CO)C(=O)c2cc(NC(=O)c3ccccc3)ccc2O1 | -0.187 | 131.9*
C[C@@H]1CN([C@@H](C)CO)C(=O)c2cc(NC(=O)CCN3CCOCC3)ccc2O[C@@H]1CN(C)Cc1ccc(-c2ccccc2)cc1 | 0.199 | -7.8
SMILES | YB-1 expression | U2OS ROS induce
O=C(C1CCCO1)N1N=C(c2c(-c3ccccc3)c3cc(Cl)ccc3[nH]c2=O)CC1c1ccco1 (centres undefined) | · | 177.9*
C[C@H]1CN([C@@H](C)CO)C(=O)CCCn2nncc2CO[C@H]1CN(C)S(=O)(=O)c1ccc(Cl)cc1 | -0.464 | 17.2
COC(=O)c1nn(-c2ccccc2)c(=O)c2c(N)sc(C)c12 | · | 1.4
COc1ccc(NC(=O)N(C)C[C@H]2Oc3ccc(NS(=O)(=O)c4cccs4)cc3CC(=O)N([C@@H](C)CO)C[C@H]2C)cc1 | 0.142 | -18.2
CCOC(=O)c1sc2nc(C)nc(N(C)Cc3ccccc3)c2c1C | · | 8.8
C[C@@H]1CCCCO[C@H](CN(C)C(=O)CCCN(C)C)[C@@H](C)CN([C@H](C)CO)C(=O)c2cc(NS(=O)(=O)c3ccccc3)ccc2O1 | 4.89* | -17.5
C[C@@H]1CN([C@H](C)CO)C(=O)c2cccc(NC(=O)Nc3ccc(F)cc3)c2O[C@H]1CN(C)S(C)(=O)=O | 0.183 | 18.3
CCN(CC)S(=O)(=O)c1ccc(Cl)c(C(=O)Oc2ccc(C)c(C)c2)c1 | 9.08* | 14.3
C[C@@H]1CN([C@@H](C)CO)C(=O)c2cccc(NC(=O)Nc3ccc(F)cc3)c2O[C@@H]1CN(C)S(C)(=O)=O | -0.0311 | 89.9*
Nc1cc(N)nc(SCC(=O)N2CCN(c3ccc(Cl)cc3)CC2)n1 | · | 85.8*
C=CCNC(=O)c1cc2c(=O)n3cccc(C)c3nc2n(CC2CCCO2)c1=N (centres undefined) | · | 90.1*
C[C@@H]1CN([C@@H](C)CO)C(=O)CCCn2nncc2CO[C@H]1CN(C)C(=O)c1ccc2ccn(C)c2c1 | -0.155 | 94.0*
O=C(Nc1ccc2nonc2c1)N1CCOCC1 | · | -17.3
COc1ccccc1CC(=O)Nc1cc(Cl)ccc1O | · | 31.9
C[C@@H]1CCCCO[C@@H](CN(C)Cc2ccc(C(=O)O)cc2)[C@@H](C)CN([C@H](C)CO)C(=O)c2cc(NC(=O)Nc3cccc4ccccc34)ccc2O1 | -1.12 | -13.3
C[C@H](CO)N1C[C@H](C)[C@H](CN(C)CC2CCCCC2)Oc2ccc(NC(=O)C3CC3)cc2CC1=O | 0.0323 | 4.8
C[C@@H]1CCCCO[C@H](CN(C)S(=O)(=O)c2ccc(F)cc2)[C@@H](C)CN([C@H](C)CO)C(=O)c2cc(NC(=O)Nc3ccc(F)cc3)ccc2O1 | -0.131 | 54.1
Cc1ccc(COc2ccc(/C=C3/C(=N)N4C=CSC4=NC3=O)cc2Br)cc1 | · | -4.2
CC(C)NC(=O)N(C)C[C@H]1Oc2c(NS(=O)(=O)c3cn(C)cn3)cccc2C(=O)N([C@H](C)CO)C[C@H]1C | 11.8* | -3.5
COc1ccc(C(c2ccc3cccnc3c2O)N2CCOCC2)cc1 (centres undefined) | -0.832 | 9.6
Cc1noc(C)c1NC(=O)N(C)C[C@@H]1Oc2c(NS(=O)(=O)c3cn(C)cn3)cccc2C(=O)N([C@@H](C)CO)C[C@@H]1C | -0.21 | -4.1
C[C@@H]1CCCCO[C@@H](CN(C)C(=O)CCCN(C)C)[C@@H](C)CN([C@H](C)CO)C(=O)c2cc(NS(=O)(=O)c3ccccc3)ccc2O1 | -0.0177 | -6.5
C[C@@H]1O[C@@H](O[C@H]2[C@@H]3C=CO[C@@H](O[C@@H]4O[C@H](CO)[C@@H](O)[C@H](O)[C@H]4O)[C@@H]3[C@@]3(CO)O[C@@H]23)[C@H](O)[C@H](OC(=O)/C=C/c2ccc(O)cc2)[C@H]1O | 0.371 | 87.5*
COc1ccc(NC(=O)N(C)C[C@@H]2Oc3ccc(NC(=O)NC(C)C)cc3CC(=O)N([C@H](C)CO)C[C@H]2C)cc1 | -0.0706 | 110.2*
COC(=O)c1ccc(C(=O)OC)c(NC(=O)c2cnn3c(C(F)F)cc(-c4ccc(C)cc4)nc23)c1 | · | -9.9
CS(=O)(=O)N(CC(=O)Nc1c(F)cccc1F)c1ccccc1 | · | -16.3
CSc1nnc2c(n1)OC(C)N(C(C)=O)c1ccccc1-2 (centres undefined) | 0.179 | 12.4
